Shown are actives, neighbours in structure and some others; about 1.2% of the full set was active somewhere.
PfHsp40 yeast: restores yeast growth despite PfHsp40 toxicity; actives 0.68% (n = 340,000); S. cerevisiae expressing PfHsp40, growth rescue, ATP luminescence; growth rescue, % at 12.5 µM; in the data active = growth rescue above about 28%, passing the limit was not always enough;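 note: yeast W303a lacking pdr1 and pdr3 grown in galactose medium; growth measured after three days at 30 °C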
TcdB inh: inhibitors of Clostridioides difficile toxin B glycohydrolase; TcdB glycohydrolase enzymatic assay, plate reader; actives 0.24% (n = 350,000); inhibition, % at 9.99 µM; P18177; AID 652162; in the data active = inhibition above about 10%
DUSP3 inh: blocks human VHR1 dual specificity phosphatase. inhibition, % at 13.3 µM. P51452. recombinant VHR phosphatase, pNPP absorbance. actives 0.52% (n = 290,000); in the data active = inhibition above about 50%
Mtb BioA inh: BioA (M. tuberculosis) enzyme inhibition | purified M. tuberculosis BioA enzyme, plate reader | inhibition, % at 9.99 µM | actives 0.096% (n = 360,000) | AID 602481; in the data active = inhibition above about 40%
Vc quorum ag: quorum light induction in luxS cqsA deficient V. cholerae. actives 0.16% (n = 350,000). V. cholerae BH1578 lux reporter, luminescence, 6 h. activation, % at 18.7 µM; in the data active = activation mostly above about 9.7%, no sharp cut-off
Yp Topo-I inh: Y. pestis Topo-I inhibition via cleavage products | Y. pestis Topo-I cleavage product accumulation, plate reader | activity, % at 10 µM | actives 0.064% (n = 360,000) | AID 504884; in the data active = activity above about 50%, passing the limit was not always enough
Active calls of the source: *.

For Cc1ccc(NC(=O)c2cc(C)nc3ccccc23)c(Br)c1 the results were PfHsp40 yeast 0.7, TcdB inh 2.2, DUSP3 inh 13.9, Mtb BioA inh -4.5, Vc quorum ag inactive and Yp Topo-I inh 12.8.
`COc1ccc2c(c1)[C@H]1[C@H](CO2)[C@H](c2ccccc2)[C@@]2(C)C(=O)N[C@H](C)C(=O)N12` gave PfHsp40 yeast -0.3, TcdB inh 0.8, Mtb BioA inh -1.0, Vc quorum ag -0.4 and Yp Topo-I inh -3.3.
`CCOC(=O)C1=C(C)Nc2nnnn2C1c1ccc(OC)c(Br)c1` (stereo not drawn) gave PfHsp40 yeast 0.1, TcdB inh 12.1*, DUSP3 inh 25.2, Mtb BioA inh 2.9, Vc quorum ag -0.1 and Yp Topo-I inh 1.3.
For CCOC(=O)/C(C#N)=C\N(C)C the results were PfHsp40 yeast 0.8, DUSP3 inh 56.7*, Vc quorum ag -0.4 and Yp Topo-I inh 5.5.
Screening Cc1cc2cc(CNC(=O)CC(C)C)ccc2n1C returned PfHsp40 yeast 3.1, DUSP3 inh 55.0*, Vc quorum ag -16.4 and Yp Topo-I inh 1.1.
For CC(C)c1ccc(NS(=O)(=O)c2cccc3cccnc23)cc1 the results were PfHsp40 yeast -0.7, TcdB inh 0.8, DUSP3 inh 83.0, Mtb BioA inh -0.1, Vc quorum ag inactive and Yp Topo-I inh 17.6.
O=C(CN1C(=O)COc2ccccc21)NCCN1CCCC1 was read as PfHsp40 yeast 1.0, TcdB inh 0.8, DUSP3 inh 50.4*, Mtb BioA inh -0.4, Vc quorum ag inactive and Yp Topo-I inh 6.0.
For CNc1cc(CSC)nc(SCc2ccc(Cl)cc2Cl)n1 the results were PfHsp40 yeast 307.9*, TcdB inh 1.4, DUSP3 inh 6.2, Vc quorum ag -1.5 and Yp Topo-I inh 32.5.
`CCNC(=O)C[C@@H]1CC[C@@H]2[C@H](COC[C@H](O)CN2C(=O)CC)O1` gave TcdB inh -0.8 and Mtb BioA inh 0.9.
`CCOn1c(=O)c(-c2cccc3ccccc23)[n+]([O-])c2ccccc21` gave PfHsp40 yeast 0.2, TcdB inh 1.6, DUSP3 inh 11.8, Mtb BioA inh 6.3, Vc quorum ag -0.2 and Yp Topo-I inh 5.8.
O=S(=O)(Nc1ccc(N=Nc2ccccc2)cc1)c1ccccc1 was read as PfHsp40 yeast 101.7*, DUSP3 inh 8.4, Vc quorum ag -0.2 and Yp Topo-I inh 0.5.
For Nc1nc(-c2ccc(Oc3ccccc3)cc2)cs1 the results were PfHsp40 yeast 185.2*, TcdB inh 0.9, DUSP3 inh 33.4, Mtb BioA inh -0.8, Vc quorum ag 1.0 and Yp Topo-I inh 6.6.
For CN(C(=O)COC(=O)CNC(=O)c1ccccc1Cl)c1ccccc1 the results were PfHsp40 yeast -1.3, TcdB inh 14.9*, DUSP3 inh -10.6, Vc quorum ag inactive and Yp Topo-I inh -0.5.
`COC(=O)C1C2c3ccccc3C(c3ccccc32)C1(C)C(=O)OC` (stereo not drawn) gave PfHsp40 yeast 35.1*, TcdB inh 6.5, Mtb BioA inh 0.3, Vc quorum ag -5.7 and Yp Topo-I inh -5.9.
For Cc1cccc(OCc2nc(C#N)c(NCc3ccc4c(c3)OCO4)o2)c1 the results were PfHsp40 yeast 29.2*, DUSP3 inh -14.3, Mtb BioA inh -2.4, Vc quorum ag inactive and Yp Topo-I inh 36.6.
`CC1CCc2[nH]c3ccc(C(=O)Nc4ccc(C(=O)N(C)C)cc4)cc3c2C1` (stereo not drawn) gave PfHsp40 yeast -0.8, TcdB inh -0.6, DUSP3 inh 5.4, Mtb BioA inh 5.1, Vc quorum ag inactive and Yp Topo-I inh 0.6.
`CCCN(Cc1cc2cc(C)ccc2[nH]c1=O)C(=O)c1cccc(OC)c1` gave PfHsp40 yeast -0.1, DUSP3 inh 23.8, Mtb BioA inh -0.5, Vc quorum ag -0.5 and Yp Topo-I inh -5.5.
Oc1ccccc1-c1nnc(SCCN2CCOCC2)n1Cc1ccccc1 was read as PfHsp40 yeast 249.2*, DUSP3 inh 11.8, Mtb BioA inh -0.6, Vc quorum ag inactive and Yp Topo-I inh -1.8.
Screening COc1ccc(C(NC(=O)c2cc(OC)ccc2OC)c2ccccc2)cc1 (stereo not drawn) returned PfHsp40 yeast 3.2, TcdB inh 1.0, DUSP3 inh 21.5, Mtb BioA inh 0.4, Vc quorum ag inactive and Yp Topo-I inh 50.5*.

From PubChem
